The source made the active and inactive calls.

Assay [1] is described as follows: optical density shifts of acrAB sulA E. coli – strain DRC41, OD650, 48 h, E. coli filamentation inducer project, primary screen (AID 1152).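 Also: E. coli MC1000 strain DRC41 lacking acrAB efflux pump and sulA.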 The settings on record: higher = more signal, called active from +8 up or from −8 down.
Assay [2] is described as follows: probe aLefty1 binding on compound microarray – biochemical, small-molecule microarray, 635/667 nm fluorescence, primary screen (AID 1153).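 Also: score merges spot fluorescence with signal-to-noise ratio from the scanned slide images.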 Particulars: higher = more signal.
Assay [3] can be described thus: plasmodial surface anion channel blockers, osmotic lysis – cell-based, P. falciparum Indochina, OD700, 1 h, primary screen (AID 1154). Particulars: P. falciparum Indochina infected RBC osmotic lysis, higher = more signal, called active from +8 up or from −8 down.
The nature of assay [4]: plasmodial surface anion channel blockers, osmotic lysis – cell-based, P. falciparum Indochina, OD700, 2 h, primary screen (AID 1155).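 Also: lysis reports solute entry through the parasite surface anion channel PSAC.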 The settings on record: P. falciparum Indochina infected erythrocytes, higher = more signal, called active from +8 up or from −8 down.
A short description of assay [5]: changes in parasitized red cell lysis, either direction – P. falciparum Indochina, OD700, 3 h, PSAC antagonist project, primary screen (AID 1156). The settings on record: P. falciparum-infected erythrocytes, osmotic lysis, higher = more signal, called active from +8 up or from −8 down.
A short description of assay [6]: plasmodial surface anion channel blockers, osmotic lysis – cell-based, P. falciparum Indochina, OD700, 18 h, primary screen (AID 1157). Particulars: P. falciparum Indochina infected erythrocytes, osmotic lysis OD700, 18 h; higher = more signal, called active from +8 up or from −8 down.
The nature of assay [7]: S6 kinase pathway phospho-S6 level changes – cell-based, A549, cytoblot, luminescence, serum-stimulated, primary screen (AID 1158).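 Also: serum-stimulated A549 lung adenocarcinoma cells; signal is phosphorylated S6 detected by cytoblot immunostaining with HRP secondary.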 Particulars: 5 h, higher = more signal.
For assay [8], the target named is NADPH oxidase 2 (Homo sapiens) (UniProt P04839). The assay is described as follows: compounds shifting NOX2 Amplex Red fluorescence – cell-based, HEK293-NOX2, PMA-stimulated, NOX inhibitor project, primary screen (AID 1159). Also: test concentration not given here. Particulars: 45 min, higher = more signal, called active from +8 up or from −8 down.
Assay [9] concerns the target NADPH oxidase 4 (Homo sapiens) (UniProt Q9NPH5). The assay is described as follows: compounds shifting NOX4 Amplex Red fluorescence – cell-based, HEK293-NOX4, tetracycline-induced, NOX inhibitor project, primary screen (AID 1160). Particulars: HEK293-NOX4, Amplex Red H2O2 fluorescence, 45 min; higher = more signal, called active from +8 up or from −8 down.
For assay [10], the target named is NADPH oxidase 5 (Homo sapiens) (UniProt Q96PH1). The assay is described as follows: compounds shifting NOX5 Amplex Red fluorescence – cell-based, HEK293-NOX5, NOX inhibitor project, primary screen (AID 1161). Particulars: HEK293-NOX5, ionomycin, 45 min, higher = more signal.
Assay [11] in a line: compound effects on lung adenocarcinoma cell viability – A549, calcein-AM fluorescence, 48 h, basal, profiling panel (AID 1162). Also: test concentration not given here. Particulars: higher = more signal.
The nature of assay [12]: compound effects on differentiated 3T3-L1 adipocyte viability – cell-based, 3T3-L1 adipocytes, calcein-AM fluorescence, 48 h, basal, profiling panel (AID 1163). Also: test concentration not given here. Particulars: 3T3-L1 adipocytes viability, higher = more signal.
Assay [13] in a line: compound effects on hepatocellular carcinoma cell viability – HepG2, calcein-AM fluorescence, 48 h, basal, profiling panel (AID 1164). Also: test concentration not given here. The settings on record: higher = more signal.
Assay [14] can be described thus: compound effects on multiple myeloma cell viability – MM1S, calcein-AM fluorescence, 48 h, basal, profiling panel (AID 1165).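 Also: viability of MM1S multiple myeloma cells under basal unstimulated conditions; test concentration not given here.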 The settings on record: higher = more signal.
Assay [15] in a line: calcein-AM signal in unstimulated myeloma cells – cell-based, calcein-AM fluorescence, 48 h, PK04 Diversity Set, profiling panel (AID 1166).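 Also: cells grown under basal conditions without added stimulus; test concentration not given here.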 The settings on record: RPMI8226 myeloma viability, higher = more signal.
Assay [16] is described as follows: JC-1 mitochondrial signal, unstimulated HepG2 cells – cell-based, JC-1 fluorescence, 24 h, 100 nL compound, profiling panel (AID 1167). Also: test concentration not given here. Particulars: HepG2 mitochondrial potential, higher = more signal.
Assay [17] is described as follows: JC-1 mitochondrial signal, unstimulated adipocytes – cell-based, JC-1 fluorescence, 3T3-L1 adipocytes, 24 h, 100 nL compound, profiling panel (AID 1168). Also: test concentration not given here. The settings on record: JC-1 mitochondrial fluorescence, higher = more signal, called active from +8 up or from −8 down.
Assay [18] is described as follows: JC-1 mitochondrial signal, unstimulated myeloma cells – cell-based, JC-1 fluorescence, RPMI8226, 24 h, 100 nL compound, profiling panel (AID 1169). Also: test concentration not given here. The settings on record: JC-1 mitochondrial potential fluorescence, higher = more signal.
The nature of assay [19]: JC-1 mitochondrial signal, unstimulated MM1S myeloma – cell-based, JC-1 fluorescence, 24 h, 100 nL compound, profiling panel (AID 1170). Also: test concentration not given here. Particulars: MM1S mitochondrial potential, higher = more signal.
Assay [20] is described as follows: resazurin metabolic signal in A549 cells – cell-based, resazurin fluorescence, 24 h, PK04 Diversity Set, profiling panel (AID 1171). Also: test concentration not given here. The settings on record: A549 viability, higher = more signal, called active from +8 up or from −8 down. Background: The colour change of resazurin is a common sign of viable cells or microbes.

Chain of NADPH oxidase 2 (Homo sapiens) (P04839 whole entry, looked up): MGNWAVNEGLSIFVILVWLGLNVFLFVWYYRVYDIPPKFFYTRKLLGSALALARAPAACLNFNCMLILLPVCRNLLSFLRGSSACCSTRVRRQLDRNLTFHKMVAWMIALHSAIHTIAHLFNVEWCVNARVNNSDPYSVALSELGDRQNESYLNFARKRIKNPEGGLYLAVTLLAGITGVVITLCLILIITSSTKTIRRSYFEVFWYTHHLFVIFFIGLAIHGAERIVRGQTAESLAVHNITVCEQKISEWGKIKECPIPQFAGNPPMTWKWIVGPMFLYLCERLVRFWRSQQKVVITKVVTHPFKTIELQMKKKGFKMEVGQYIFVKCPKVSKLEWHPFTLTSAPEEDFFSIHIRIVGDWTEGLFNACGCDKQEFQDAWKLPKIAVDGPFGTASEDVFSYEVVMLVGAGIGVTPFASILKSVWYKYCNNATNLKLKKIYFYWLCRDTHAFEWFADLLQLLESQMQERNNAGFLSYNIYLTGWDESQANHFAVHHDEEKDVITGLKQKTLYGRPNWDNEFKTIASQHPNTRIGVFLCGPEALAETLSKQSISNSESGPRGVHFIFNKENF
Chain of NADPH oxidase 4 (Homo sapiens) (Q9NPH5 whole entry, looked up): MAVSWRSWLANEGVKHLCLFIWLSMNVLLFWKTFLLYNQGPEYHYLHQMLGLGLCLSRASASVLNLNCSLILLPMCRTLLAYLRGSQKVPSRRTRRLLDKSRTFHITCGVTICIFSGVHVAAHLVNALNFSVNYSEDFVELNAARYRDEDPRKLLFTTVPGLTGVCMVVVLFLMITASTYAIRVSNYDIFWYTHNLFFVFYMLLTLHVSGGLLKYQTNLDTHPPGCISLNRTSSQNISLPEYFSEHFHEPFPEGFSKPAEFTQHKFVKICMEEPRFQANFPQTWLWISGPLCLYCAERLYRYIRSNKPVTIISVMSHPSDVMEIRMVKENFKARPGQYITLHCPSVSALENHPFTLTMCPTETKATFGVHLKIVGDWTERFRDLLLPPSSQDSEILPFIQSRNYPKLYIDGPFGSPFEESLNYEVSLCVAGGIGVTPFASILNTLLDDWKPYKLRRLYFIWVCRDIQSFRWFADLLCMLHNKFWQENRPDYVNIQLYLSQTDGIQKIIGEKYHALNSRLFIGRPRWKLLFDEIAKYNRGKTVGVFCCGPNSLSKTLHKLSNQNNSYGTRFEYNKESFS
Chain of NADPH oxidase 5 (Homo sapiens) (Q96PH1 whole entry, looked up): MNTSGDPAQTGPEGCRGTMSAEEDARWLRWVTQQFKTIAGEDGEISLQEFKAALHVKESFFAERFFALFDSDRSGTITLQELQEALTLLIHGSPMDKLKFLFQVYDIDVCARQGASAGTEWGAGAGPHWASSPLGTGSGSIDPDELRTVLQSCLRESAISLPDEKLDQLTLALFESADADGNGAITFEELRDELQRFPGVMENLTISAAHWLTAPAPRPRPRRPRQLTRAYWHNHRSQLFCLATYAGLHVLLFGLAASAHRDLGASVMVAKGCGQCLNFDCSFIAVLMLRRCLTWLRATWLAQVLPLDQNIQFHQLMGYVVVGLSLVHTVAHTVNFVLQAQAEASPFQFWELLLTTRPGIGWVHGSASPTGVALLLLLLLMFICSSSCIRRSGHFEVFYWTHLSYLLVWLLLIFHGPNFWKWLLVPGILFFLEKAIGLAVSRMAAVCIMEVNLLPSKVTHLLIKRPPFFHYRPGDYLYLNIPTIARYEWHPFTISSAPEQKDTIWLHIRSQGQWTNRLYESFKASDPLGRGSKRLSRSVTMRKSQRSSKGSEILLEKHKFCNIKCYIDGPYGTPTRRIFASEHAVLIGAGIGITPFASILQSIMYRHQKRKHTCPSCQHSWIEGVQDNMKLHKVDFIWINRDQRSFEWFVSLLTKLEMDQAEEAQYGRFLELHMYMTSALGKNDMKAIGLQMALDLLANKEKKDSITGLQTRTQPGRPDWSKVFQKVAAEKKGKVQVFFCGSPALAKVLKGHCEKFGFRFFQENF

Regarding `C=CCC1=C[C@H]2[C@H]([C@@H]3C=C[C@]2(CC=C)C(=O)[C@]32CO2)[C@@]2(CO2)C1=O`, the z-score was 2.45 (inactive) in [1]; 0.348 (inactive) in assay [3]; -0.877 (inactive) in assay [4]; 1.16 (inactive) in [5]; -1.87 (inactive) in assay [6]; 0.76 in [7]. Moreover, the z-score was -0.0349 (inactive) in [8]; 0.0495 (inactive) in assay [9]; -0.972 in assay [10]; -0.135 in assay [11]; 0.916 in [12]; -0.732 in assay [13]. In addition, the z-score in assay [14] is -3.16; in assay [15], -2.93; in assay [16], 0.896; in [17], 1.54 (inactive); in [18], -0.201; in assay [19] it was -2.08. For the same compound, the z-score in assay [20] is -1.33 (inactive). In addition, in assay [2], the composite z-score worked out at 0.736.

In the case of `C=CC[C@@]1(C(=O)N2CCOCC2)N=C(c2ccc(OCCCO)cc2)O[C@@H]1c1ccccc1`, the z-score is 1.24 (inactive) in assay [1]; 20.8 (active) in assay [3]; 4.03 (inactive) in [4]; 2.25 (inactive) in assay [5]; 1.11 (inactive) in [6]; -0.115 in [7]. Besides, the z-score in assay [8] is -1.04 (inactive); in [9], 0.471 (inactive); in [10] it was -1; in [11] it was 0.429; in assay [12] it was 1.9; in assay [13], -0.55. The z-score is -0.0274 in [14]; -0.624 in assay [15]; 0.13 in assay [16]; 1.09 (inactive) in assay [17]; -0.357 in assay [18]; 0.216 in assay [19]. Moreover, the z-score in assay [20] was 1.85 (inactive). This compound also returned a composite z-score in [2] of -0.269.

On to `CC(C)CN1C(=O)[C@@]2(Cc3ccccc31)c1ccccc1C(=O)N(C1CCCCC1)[C@H]2c1ccc(CO)cc1`, for which the z-score was 1.83 (inactive) in [1]; 0.838 (inactive) in [3]; -0.528 (inactive) in assay [4]; -0.0544 (inactive) in assay [5]; -1.24 (inactive) in assay [6]; 2.22 in assay [7]. Besides, the z-score in assay [8] is -0.236 (inactive); in assay [9] it was -1.31 (inactive); in [10], 0.441; in assay [11], 0.572; in [12], 1.86; in assay [13] it was 0.502. The z-score in assay [14] is 0.845; in assay [15] it was -0.0832; in assay [16] it was -0.178; in [17] it was 0.938 (inactive); in [18], -0.6; in assay [19] it was 0.00808. The z-score in assay [20] was 0.148 (inactive). Also, the composite z-score in [2] was -0.101.

On to `O=C1OCCC=C[C@H]2OC34C=CCN(Cc5ccccc5)C(=O)[C@H]3N(CCO)C(=O)[C@@H]4C12` (stereo not given in full), for which the z-score was 2.51 (inactive) in assay [1]; 1.07 (inactive) in assay [3]; -0.436 (inactive) in assay [4]; -0.769 (inactive) in [5]; -0.8 (inactive) in assay [6]; 1.82 in [7]. For the same compound, the z-score in [8] was 0.681 (inactive); in assay [9], -0.573 (inactive); in assay [10], 0.869; in assay [11] it was -0.0905; in assay [12] it was 1.64; in assay [13], -0.781. The z-score was 0.918 in assay [14]; -0.125 in assay [15]; 0.207 in assay [16]; 0.903 (inactive) in assay [17]; 0.374 in [18]; 0.183 in assay [19]. The z-score in assay [20] was -0.727 (inactive). In assay [2], this compound registered a composite z-score of -0.133.

For `COC(=O)[C@@]1(Cc2ccccc2)[C@H]2c3cc(C(=O)N4CCCC4)n(CCN4CNCC4=O)c3C[C@H]2CN1C(=O)c1ccccc1`, the z-score in assay [1] was -1.1 (inactive); in assay [3], -0.469 (inactive); in [4], -1.05 (inactive); in assay [5], 0.423 (inactive); in assay [6] it was -1.63 (inactive); in assay [7], 0.212. The z-score in assay [8] was 0.122 (inactive); in [9], 1.61 (inactive); in [10], 0.595; in [11], -0.626; in assay [12] it was 0.337; in assay [13] it was -0.509. Further, the z-score in assay [14] is 0.312; in assay [15], 0.261; in assay [16], -0.314; in [17], 0.251 (inactive); in assay [18], -0.185; in assay [19], -0.777. In assay [20], the z-score is 0.0269 (inactive). Moreover, the composite z-score in assay [2] worked out at 0.0176.

The record behind these values is PubChem BioAssay.
